Here are results for 18 compounds from PubChem BioAssay AID2629 (Broad Institute, 2010).

Structures are written as SMILES. Screen size: about 320,000 compounds; about 1,900 (0.59%) were called active. The sample holds actives, similar compounds and a random draw of the others, so the mix is not that of the screen. Unmarked numbers belong to inactive results. Cut-off read from the data, not from the text of the source: active = inhibition mostly above about 10% (no sharp cut-off); inactive = mostly below about 6.7%.

The target in this assay is Protein LANA1 (Human herpesvirus 8 type P (isolate GK18)) (UniProt Q9QR71). The assay is described as follows: blockers of LANA interaction with H2A/H2B – biochemical, FP readout, HTS, primary screen (AID 2629). The conditions noted are these: cell-free LANA-H2A/H2B peptide, fluorescence polarization, active compounds read high, concentration not given here.
Protein LANA1 (Human herpesvirus 8 type P (isolate GK18)), sequence (Q9QR71 whole entry, looked up): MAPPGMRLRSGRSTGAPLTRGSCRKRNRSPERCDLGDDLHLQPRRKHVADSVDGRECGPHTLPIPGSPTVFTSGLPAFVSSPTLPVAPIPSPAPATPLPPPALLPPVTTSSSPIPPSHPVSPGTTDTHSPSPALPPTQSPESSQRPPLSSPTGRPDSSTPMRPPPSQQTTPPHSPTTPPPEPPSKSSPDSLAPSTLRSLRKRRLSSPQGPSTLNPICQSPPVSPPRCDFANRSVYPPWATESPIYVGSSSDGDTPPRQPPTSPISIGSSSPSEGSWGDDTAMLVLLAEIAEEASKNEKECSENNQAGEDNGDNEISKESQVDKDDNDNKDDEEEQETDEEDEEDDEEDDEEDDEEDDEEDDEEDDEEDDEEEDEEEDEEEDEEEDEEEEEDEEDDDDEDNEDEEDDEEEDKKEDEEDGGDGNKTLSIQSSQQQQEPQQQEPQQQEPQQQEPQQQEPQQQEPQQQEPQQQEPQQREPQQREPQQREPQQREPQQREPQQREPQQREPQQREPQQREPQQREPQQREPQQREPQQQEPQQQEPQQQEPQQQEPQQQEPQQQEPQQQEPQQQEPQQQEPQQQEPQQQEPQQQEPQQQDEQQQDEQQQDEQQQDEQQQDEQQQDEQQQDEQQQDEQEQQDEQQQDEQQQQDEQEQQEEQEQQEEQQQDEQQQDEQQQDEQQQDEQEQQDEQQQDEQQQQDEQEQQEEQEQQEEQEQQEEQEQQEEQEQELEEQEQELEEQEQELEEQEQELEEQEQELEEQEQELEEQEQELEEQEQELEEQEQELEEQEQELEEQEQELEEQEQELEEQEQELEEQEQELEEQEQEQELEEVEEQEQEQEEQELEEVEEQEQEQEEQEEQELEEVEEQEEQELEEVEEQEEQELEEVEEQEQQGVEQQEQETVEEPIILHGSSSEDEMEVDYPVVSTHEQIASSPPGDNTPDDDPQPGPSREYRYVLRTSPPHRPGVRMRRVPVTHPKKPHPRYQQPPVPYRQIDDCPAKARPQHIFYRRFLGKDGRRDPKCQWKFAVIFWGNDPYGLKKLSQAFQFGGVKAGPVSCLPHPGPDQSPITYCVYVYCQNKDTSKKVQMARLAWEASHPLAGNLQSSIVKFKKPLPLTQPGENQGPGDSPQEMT
As for `O=C(NCCc1ccc(C(F)(F)F)cc1)c1ccc2c(c1)OCO2`, the inhibition is 16.2% (active).
The figure for `O=S(=O)(NC1CCCCC1)c1ccc(F)c2ccccc12` is -1.01%; for `CC1Cc2ccccc2N1C(=O)CSc1nnc(C2CC2)n1C` (stereo not drawn) it is 5.57%.
The same measure for `Cc1ncoc1C(=O)N1CCCC(C(=O)c2ccc3c4c(cccc24)CC3)C1` (stereo not drawn): 1.25%; for `O=C(NCCCN1CCOCC1)c1ccc2c(c1)N(Cc1cccc(F)c1)C(=O)c1ccccc1S2`: -7.56%.
The figure for `CCc1cccc(NC(=O)CCCN2C(=O)C(c3ccccc3)Oc3cccnc32)c1` (stereo not drawn) is 3.46%.
For the compound `COc1cccc(NC(=O)C/C(C)=N/NC(=O)C2CCCCC2)c1`, the inhibition was 3.19%.
For the compound `O=C(CNC(=O)OCc1ccccc1)Oc1cc2oc(=O)cc(-c3ccccc3)c2cc1Cl`, the inhibition was 22.2% (active).
For the compound `CCOc1ccc(S(=O)(=O)N(CC(=O)O)c2ccccc2)cc1`, the inhibition was 18.5%.
The figure for `CCOC(=O)c1[nH]c2ccc(OC)cc2c1NC(=O)CCN1CCN(Cc2ccccc2)CC1` is 38.6% (active); for `Cc1cccc(NS(=O)(=O)c2ccc(C)c(C(=O)NCc3cccnc3)c2)c1` it is -4.62%; for `COc1cccc(NC(=O)CN(C)C(=O)c2cc(C3CC3)nn2-c2ccccc2)c1` it is 559% [above what the read-out allows, likely interference] (active).
The same measure for `Cn1c(SCC(=O)OC2CCCCC2)nnc1-c1ccc(S(=O)(=O)N2CCCC2)cc1`: 5.59%; for `COCCNc1ncnc2c1nc1n2CCCC1`: 3%.
The figure for `COC(=O)CSc1nc2ccccc2c(=O)n1Cc1ccccc1` is 2.39%.
As for `CCC(C)NC(=O)CSC1=Nc2ccccc2C2=NC(CCC(=O)NCc3ccco3)C(=O)N12` (stereo not drawn), the inhibition is 4.12%.
The same measure for `COc1cccc(CN2CCN(Cc3ccc4cccc(F)c4n3)CC2CCO)c1` (stereo not drawn): -3.14%.
The figure for `CC(C)CC(=O)Nc1cc(C(F)(F)F)ccc1N1CCOCC1` is 3.7%.

The inhibition is the change of the read-out against control, counted positive when it falls.
